# Compound activity from PubChem.
# Pf Dd2 inh – blocks in vitro growth of P. falciparum Dd2; P. falciparum Dd2 growth, SYBR Green, 72 h; Potency, µM (series often up to 28.9 µM), inactives show top-dose activity, negative = inhibition, actives largely listed as inhibitors; 120,000 tested, 4.3% active; active = well fitted inhibition curve with a large enough effect;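 note: plate controls were DMSO vehicle for no effect and reference drug for full effect; nearly all actives have a fitted effect of over 65% in size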
#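 Readout: SYBR Green fluorescence, 485 nm excitation, 535 nm emission, after ~16 h lysis at 37C. Before that, Dd2-infected red cells (2.5% hematocrit) grew 72 h with compound, 29 uM top final concentration.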
# * = called active by the depositor; i = inactive; [ ] = remark or other dose. Many of the other results were omitted from the sample, so hits are more common in it than they were. Potency is the fitted concentration of half-maximal effect.
SMILES,Pf Dd2 inh
Cc1ccc(C(=O)N2CCCN(C(=O)C3CC3)C(c3ccccc3)CC(=O)NCC2)cn1 (centres undefined),-1%
Cc1cccc(CN2CCC(N3CCCC(C(=O)NC4CC4)C3)CC2)c1 (centres undefined),-23%
FC(F)(F)CN1C2CCC1CN(c1nncc3ccccc13)C2,-21%
Cc1ccc(CN2C(=O)NC3(CCN(C(=O)c4ccccn4)CC3)C2=O)cc1,15%
CC(=O)N1CCC2(CC1)CC(c1ccccc1)=NO2,6%[44.1 µM]
CC(C)NC(=O)C(NC(=O)c1ccc2c(c1)OCO2)C1CCN(C(=O)c2ccc(F)cc2)CC1 (centres undefined),-12%
N#Cc1ccc(C(=O)N2CCC3(CC2)CC(CO)N(C(=O)c2ccccc2)C3)cc1 (centres undefined),-11%
COc1ccc(C2Cn3nnc(C(=O)N4CCC(C(N)=O)CC4)c3CO2)cc1 (centres undefined),22%
COc1ccc(C(=O)NC(C(=O)NCC(C)C)C2CCN(C(=O)c3ccccc3C)CC2)cc1 (centres undefined),i
O=c1[nH]c(C2CCCN(Cc3cccc4ccccc34)C2)nn1-c1ccc(Cl)cc1 (centres undefined),11%
COC[C@@H]1CN(Cc2cc(Cl)ccc2F)C[C@H]1C(N)=O,-19%
Cn1cccc1C(=O)N1CCn2c(nnc2[C@@H]2C[C@@H](O)CN2Cc2ccccc2)C1,-16%
COc1cc(C)ccc1OCCSc1nc2ccc(NC(=O)c3ccco3)cc2s1,4.5µM*
CN1Cc2ccc(NCc3ccccc3)nc2C(C)(C(=O)NCc2cccnc2)C1 (centres undefined),i
O=C(Cc1c(F)cccc1Cl)NCC(=O)N1CCN(c2ccccn2)CC1,-16%
CC(C)Nc1ccc2nnc(C3CCC3)n2n1,92%
CC(C)CN1CC[C@H](c2nc3ccccc3n2C)C1,i
NC(=O)[C@H](CC1CCCCC1)NC(=O)[C@H]1CNCCN1C(=O)NC1CCCCC1,-7%[44.1 µM]
CCN1CCC(c2nc3ccc(F)cc3c(=O)[nH]2)CC1,0%[44.1 µM]
Cc1cccc(Cn2cc(S(=O)(=O)c3cccc(C)c3)c(=O)c3cc(F)c(N4CCOCC4)cc32)c1,0%
COc1ccc(CCNC(=O)C2CCN(c3cn[nH]c(=O)c3)C2)cc1OC (centres undefined),-7%
Cc1ccc(CN2C(=O)[C@@H]3C[C@@H](O)CN3C3(CN(Cc4ccccc4Cl)C3)C2=O)o1,-23%[44.1 µM]
COc1ccc(C(C)NC(=O)CN2C(=O)NC3(CCOCC3)C2=O)cc1 (centres undefined),-3%
CCN(CCO)C(=O)CC1C(=O)NCCN1Cc1cccnc1 (centres undefined),-1%
Cc1noc(-c2cccn3c(CNC(=O)c4cccc(N(C)C)c4)nnc23)n1,0.56µM*
SMILES,Pf Dd2 inh
COc1ccc(/C=C/C(=O)Nc2ccc3nc4c(c(Nc5ccc(OC)c(OC)c5)c3c2)CCCC4)cc1,2.2µM*
COc1ccc(CNC(=O)c2cc(-c3ccc(OC)cc3)nc3n[nH]c(-c4cccc([N+](=O)[O-])c4)c23)cc1,-9%
Cc1cccc(Cl)c1NC(=O)CN1C(=O)NC2(CCC(C)CC2)C1=O (centres undefined),2%
C=CCCC(CN1CCCOCC1)Oc1ccc(-c2ccccc2)nn1 (centres undefined),14µM*
CCOc1ccc(C(=O)Nc2ccc3nc(Nc4cccc(C(F)(F)F)c4)cc(C)c3c2)cc1OCC,3.2µM*
CC1(c2ccccc2)N(Cc2ncccn2)C(=O)OC12CCN(C(=O)Cc1ccc(Cl)cc1)CC2 (centres undefined),13µM*
COc1ccc([C@H](C)NC(=O)c2c(C)noc2-c2cc(OC)c(OC)c(OC)c2)cc1,-3%
Cc1ccc(CC(=O)N[C@@H]2CN(c3ccncn3)C[C@H]2CN(C)C)cc1,7%
CCCOc1ccccc1CCCNC(=O)[C@H]1CCC[C@@H](O)C1,-12%
Cc1ccc(NC(=O)CC2=C3CCCCC3N(C)C2=O)cc1 (centres undefined),-26%
COCCn1ncc(N2CCCC(CC(=O)NCc3ccncc3)C2)cc1=O (centres undefined),37%
Cc1ccc(C(=O)N2CCC(n3cc(-c4nc(-c5ccccc5)no4)nn3)CC2)c(C)c1,i
O=C(CCc1ccccc1)N(Cc1cccnc1)c1nc2c(F)cc(F)cc2s1,10µM*
CC(C)c1ccc(N2C(=O)N[C@@H]3CCN(C(=O)c4ccc(N(C)C)cc4)[C@@H]3C2=O)cc1,i
Cc1cc(CNC(=O)[C@@H]2CCC[C@@H](NC(=O)c3cccnc3)CN(C)C(=O)C2)no1,13%[44.1 µM]
CCOc1ccc(NC(=O)C(CC)n2c(=O)c(-c3ccccc3NC(C)=O)nc3ccccc32)cc1 (centres undefined),-8%
CN1CC(=O)N(C2CCNCC2)Cc2c(NCCc3cccc(F)c3)ncnc21,-17%
CCOc1ccc(S(=O)(=O)c2cn(Cc3cc(C)ccc3C)c3ccc(OCC)cc3c2=O)cc1,10µM*
Cc1ccc(-c2nnc(Nc3ccc(OC(F)(F)Cl)cc3)c3ccccc23)cc1S(=O)(=O)NC(C)(C)CO,13µM*
